VDR inhibitor: blocks the human vitamin D receptor. Potency, µM, usual class: inhibitors. VDR-SRC2-3 peptide fluorescence polarization, 2 h. 0.93% of 400,000 active. P11473
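Fluorescence polarization assay of small-molecule disruption of VDR binding to coregulator peptide SRC2-3. Compounds and controls pin-transferred, then read after 2 h incubation at ambient room temperature.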
TDP1 block: blocks human tyrosyl-DNA phosphodiesterase 1; Q9NUW8; recombinant TDP1, AlphaScreen DNA substrate cleavage; Potency, µM (highest dose often 130 µM), usual class: inhibitors; 0.28% of 350,000 active; note: nearly all actives have a fitted effect of over 40% in size
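Compounds were preincubated with Tdp1 (1 nM final) for 15 min at room temperature before substrate (15 nM final) started a 5 min reaction; beads (10 ug/ml final) were then added for 10 min before AlphaScreen detection.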
PLK1 PBD inh: blocks phosphopeptide binding to human PLK1 polo-box domain. 2.8% of 360,000 active. P53350. Potency, µM, usual class: inhibitors. Plk1 PBD binding of FITC phosphopeptide, fluorescence polarization; note: series mostly up to about 57 µM; nearly all actives have a fitted effect of over 65% in size
TDP1 cell CPT: DT40-hTDP1 cell growth loss with CPT | AID 686979 | 12% of 420,000 active | Potency, µM (series often up to 46.2 µM), usual class: inhibitors | chicken DT40 Tdp1-/-;hTDP1 cells + 20 nM CPT, ATP luminescence, 48 h; note: nearly all actives have a fitted effect of over 55% in size
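Chicken DT40 Tdp1-/- cells complemented with human TDP1, 400 cells/well, exposed to compounds plus 20 nM camptothecin for at least 48 h at 37 C; viability read as ATP content by CellTiter-Glo luminescence.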
GCN5L2 inh: inhibitors of human GCN5L2 histone acetyltransferase. GCN5L2 HAT assay, ThioGlo1 CoA-SH fluorescence. Potency, µM (doses to about 58.9 µM), actives largely listed as inhibitors. 0.21% of 390,000 active. Q92830. AID 504327
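GCN5L2 (20 nM) in 50mM HEPES pH 7.5, 0.1mM EDTA, 0.01% Tween-20 preincubated 15 min with compounds at room temperature. Reaction started with H3(1-25) 75uM, acetyl-CoA 70uM, ThioGlo1 50uM; CoA-thiol fluorescence (Ex340/Em540) read at 0 and 20 min.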
DT40 TDP1 no CPT: qHTS for Inhibitors of human tyrosyl-DNA phosphodiesterase 1 (TDP1): qHTS in cells in absence of CPT. DT40 Tdp1-/- hTDP1 cells, no CPT, ATP luminescence, 48 h. Potency, µM (doses to about 46.2 µM), actives largely listed as inhibitors. 15% of 420,000 active; note: nearly all actives have a fitted effect of over 55% in size
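Cells were dispensed at 400 per well, compounds added by pin tool, plates incubated ≥48 hr at 37 °C, then CellTiter-Glo added for 30 min at room temperature before luminescence reading. Line: DT40 Tdp1-/- complemented with hTDP1; camptothecin omitted.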
Hits are given with their value. In the library only some 18% were active in any assay of this set; here they are far more common. Calls come from the whole dose curve; as a rule, active = well fitted curve in the direction sought with a large enough effect; inconclusive = small, poorly fitted or top-dose-only effect, or another doubt; inactive = no such curve, though single readings can be large; an effect the other way counts as inactive or inconclusive.

How did CC(C)(COC(=O)C(c1ccccc1)c1ccccc1)CN1CCOCC1 do in these assays?
VDR inhibitor: inactive; PLK1 PBD inh: inactive; TDP1 cell CPT: inconclusive; DT40 TDP1 no CPT: 21µM

Results for c1ccc(Nc2ccc(Nc3ccccc3)cc2)cc1 ?
VDR inhibitor: inactive; TDP1 block: inactive; PLK1 PBD inh: inactive; TDP1 cell CPT: inconclusive; GCN5L2 inh: inactive; DT40 TDP1 no CPT: 6.5µM

What do the screens show for `CN1CC2CN(Cc3ccccc3)S(=O)(=O)C2C1` (stereo not given)?
PLK1 PBD inh: inactive; TDP1 cell CPT: inactive; DT40 TDP1 no CPT: inactive

Results for COC(=O)C1=C(c2ccc(C(C)=O)cc2)C[C@@H]2CC[C@H]1N2C(=O)NCCOc1ccccc1Cl ?
VDR inhibitor: inactive; TDP1 block: inactive; PLK1 PBD inh: inactive; TDP1 cell CPT: 23.1µM; GCN5L2 inh: inactive; DT40 TDP1 no CPT: inconclusive

Results for C[C@H]1CNC(=O)c2c(C(=O)Nc3cccc(Cl)c3)ncn21 ?
PLK1 PBD inh: inactive; TDP1 cell CPT: inactive; DT40 TDP1 no CPT: inconclusive

Results for N#CC(C#N)=C(C#N)c1ccc(Nc2ccccc2)cc1 ?
VDR inhibitor: 50µM; PLK1 PBD inh: inactive; TDP1 cell CPT: 10µM; GCN5L2 inh: inactive; DT40 TDP1 no CPT: inconclusive

What do the screens show for `COc1ccc(NC(=O)C(=O)NNC(=O)C(C)Oc2ccc(Cl)cc2Cl)cc1` (stereo not given)?
VDR inhibitor: inactive; TDP1 block: inactive; PLK1 PBD inh: inactive; TDP1 cell CPT: inactive; GCN5L2 inh: inactive; DT40 TDP1 no CPT: inconclusive

How did CC(=O)OC(C)(C)/C=C/C(=O)[C@](C)(O)C1[C@H](O)C[C@@]2(C)C3CC=C4C(C[C@H](O)C(=O)C4(C)C)[C@]3(C)C(=O)C[C@]12C (stereo not given in full) do in these assays?
VDR inhibitor: inactive; TDP1 block: inactive; PLK1 PBD inh: inactive; TDP1 cell CPT: 0.0082µM; GCN5L2 inh: inactive; DT40 TDP1 no CPT: 0.021µM

What do the screens show for `Cc1[nH]c2ccc(O)cc2c1CCN`?
VDR inhibitor: inactive; TDP1 block: inactive; PLK1 PBD inh: inactive; TDP1 cell CPT: inactive; GCN5L2 inh: inactive; DT40 TDP1 no CPT: inactive

Results for C=CCCl ?
TDP1 block: inactive

How did Clc1cccc(/C=N\Nc2nccs2)c1 do in these assays?
VDR inhibitor: inactive; TDP1 block: inactive; PLK1 PBD inh: inconclusive; TDP1 cell CPT: 14.6µM; GCN5L2 inh: inactive; DT40 TDP1 no CPT: 4.61µM

Results for COC(=O)C1=C(c2cccc(OCc3ccccc3)c2)C[C@@H]2CC[C@H]1N2C ?
PLK1 PBD inh: inactive; TDP1 cell CPT: inconclusive; DT40 TDP1 no CPT: inconclusive

How did C=CCc1cc(OC)c2c(c1OC)OCO2 do in these assays?
VDR inhibitor: inactive; TDP1 block: inactive; TDP1 cell CPT: inactive; GCN5L2 inh: inactive; DT40 TDP1 no CPT: inactive

Results for Cc1ccc(CN2CCN(Cc3ccccc3)CC2)cc1 ?
VDR inhibitor: inactive; TDP1 block: inactive; PLK1 PBD inh: inactive; TDP1 cell CPT: inactive; GCN5L2 inh: inactive; DT40 TDP1 no CPT: inactive

Results for O=C=NCCCCN=C=O ?
VDR inhibitor: inactive; TDP1 block: inactive; GCN5L2 inh: inactive

Results for CCOC(=O)[C@]12Cc3cc(Cl)ccc3[C@H]1N(Cc1ccccc1)C(=O)c1ccccc12 ?
VDR inhibitor: inactive; PLK1 PBD inh: inactive; TDP1 cell CPT: 10µM; DT40 TDP1 no CPT: inconclusive

Results for Cc1cc(/C=C2\C(=O)NC(=O)N(c3ccc(F)cc3)C2=O)c(C)n1-c1ccc(C(=O)O)cc1 ?
VDR inhibitor: inactive; TDP1 block: inactive; PLK1 PBD inh: inconclusive; TDP1 cell CPT: inactive; GCN5L2 inh: inactive; DT40 TDP1 no CPT: inactive

Results for CCOc1cc2c(cc1OCC)-n1cccc1C(c1cccc(F)c1F)NC2 (stereo not given) ?
VDR inhibitor: inactive; PLK1 PBD inh: inactive; TDP1 cell CPT: inconclusive; GCN5L2 inh: inactive; DT40 TDP1 no CPT: 23µM

Results for COC(=O)C1=C(c2ccc(F)cc2F)C[C@@H]2CC[C@H]1N2C(=O)N1CCC(C)CC1 ?
VDR inhibitor: inactive; TDP1 block: inactive; PLK1 PBD inh: inactive; TDP1 cell CPT: 16µM; GCN5L2 inh: inactive; DT40 TDP1 no CPT: 10µM

From PubChem BioAssay
